Among the test systems are T-47D breast; BT-549 breast; MDA-MB-435 melanoma; SW-620 colon; MCF7 breast; HCT-116 colon; HCC-2998 colon; KM12 colon.
Common to all, as to experiment: NCI-60 one-dose screen, 48 h (100 = growth as untreated, 0 = no growth, -100 = all killed)
What all share (details): 10 µM unless noted

Among the data in PubChem BioAssay (NCI) are growth values, retold here.

Compounds without any hit were thinned out: in the full panel of roughly 83,000, 20% have a hit.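 Interpretation: 100, growth as untreated; towards 0, rising growth inhibition; 0, no net growth; 0 to -100, cell death. Compounds scoring below 10 were considered active.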 A number with no mark means an inactive call. Calls of active or inactive are those of the source.

Consider `CCOC(=O)c1cc(Cl)c(O)c(Cl)c1`, for which the growth in the test on T-47D breast was 118%; in the test on BT-549 breast, 105%; in the test with MDA-MB-435 melanoma it was 126%; in the test with SW-620 colon, 109%; in the test on MCF7 breast, 98.1%; in the test on HCT-116 colon, 102%. Moreover, the growth in the test with HCC-2998 colon is 112%; in the test on KM12 colon, 108%.
For the molecule `COc1cc(C(=O)N2CCN(c3ccccc3)CC2)c2ccccc2n1`, the growth with T-47D breast is 51.1%; in the test on BT-549 breast it was 12.7%; with MDA-MB-435 melanoma, -24.2% (active); in the test on SW-620 colon it was 25.2%; in the test on MCF7 breast, 15.8%; in the test with HCT-116 colon, 8.75% (active). In addition, the figures for the growth in the test on HCC-2998 colon and in the test with KM12 colon were -20.3% (active) and 2.35% (active), respectively.
In the case of `Cc1[nH]n(-c2ccccc2)c(=O)c1C=NC(=S)C(N)=S`, the growth with T-47D breast was 102%; in the test on BT-549 breast, 108%; in the test on MDA-MB-435 melanoma, 109%; in the test on SW-620 colon, 104%; in the test with MCF7 breast it was 100%; in the test with HCT-116 colon, 89.5%. For the same molecule, the growth was 102% in the test with HCC-2998 colon and 103% in the test on KM12 colon.
Consider `CC(=O)Nc1ncc(S(=O)(=O)c2ccc([N+](=O)[O-])cc2)s1`, for which the growth was 91.4% with T-47D breast; 108% in the test on BT-549 breast; 111% in the test with MDA-MB-435 melanoma; 101% with SW-620 colon; 105% in the test on MCF7 breast; 98.9% in the test with HCT-116 colon. For the same molecule, the growth in the test on HCC-2998 colon is 128%; with KM12 colon, 116%.
For `N#C/C(=C\c1ccc(C#N)cc1)C(=O)c1ccccc1`, the growth with T-47D breast was 65.4%; in the test with BT-549 breast it was 112%; in the test with MDA-MB-435 melanoma, 107%; in the test with SW-620 colon, 109%; in the test on MCF7 breast, 97.5%; in the test with HCT-116 colon it was 97.8%. The growth is 104% with HCC-2998 colon and 107% in the test on KM12 colon.
As to `Cc1cc(Cc2ccccc2)c(O)c(Cc2ccccc2)c1`, the growth with T-47D breast was 85.3%; in the test on BT-549 breast, 84.1%; in the test on MDA-MB-435 melanoma it was 98.1%; in the test on SW-620 colon, 102%; with MCF7 breast it was 105%; in the test with HCT-116 colon, 73.5%. The growth is 101% in the test with HCC-2998 colon and 90.5% in the test with KM12 colon.
On to `OC(CCN1CCCCC1)(c1ccccc1)c1ccccc1`, for which the growth in the test with T-47D breast is 103%; in the test with BT-549 breast, 107%; in the test on MDA-MB-435 melanoma, 98.9%; in the test with SW-620 colon, 107%; in the test with MCF7 breast, 97.9%; in the test with HCT-116 colon it was 102%. The growth in the test on HCC-2998 colon was 99.1%; in the test on KM12 colon, 113%.
For `CCC(C)C1CCC(O)CC1` (centres undefined), the growth in the test on T-47D breast was 104%; with BT-549 breast, 98.5%; in the test on MDA-MB-435 melanoma, 103%; in the test with SW-620 colon, 107%; in the test on MCF7 breast, 100%; in the test with HCT-116 colon it was 101%. Besides, the growth with HCC-2998 colon is 107%; in the test on KM12 colon, 105%.
With `CC(C)c1ccc(C(=O)OCCCl)cc1`, the growth with T-47D breast is 91.1%; in the test on BT-549 breast, 100%; in the test with MDA-MB-435 melanoma, 95.9%; in the test with SW-620 colon, 106%; with MCF7 breast it was 92.6%; in the test on HCT-116 colon, 82.4%. Moreover, the growth in the test on HCC-2998 colon was 98.9%; with KM12 colon, 115%.
For the molecule `FC(F)(F)c1cc(NC2=NCCN=C(Nc3cc(C(F)(F)F)cc(C(F)(F)F)c3)SS2)cc(C(F)(F)F)c1`, the growth in the test on T-47D breast is 15.8%; with BT-549 breast, 71.2%; in the test with MDA-MB-435 melanoma it was 65.1%; in the test with SW-620 colon, 52%; in the test on MCF7 breast it was 31.6%; with HCT-116 colon it was 45.4%. For the same molecule, the growth is 76.9% in the test on HCC-2998 colon and 44.2% in the test with KM12 colon.
Consider `CN(CCCN(C)CCC1CCCCC1)CCC1CCCCC1`, for which the growth in the test on T-47D breast was 17.9%; in the test on BT-549 breast it was 39.2%; in the test on MDA-MB-435 melanoma, -26.1% (active); in the test on SW-620 colon, 75.2%; in the test with MCF7 breast, -47.4% (active); in the test with HCT-116 colon, 47.2%. Further, the growth with HCC-2998 colon was -30.1% (active); in the test with KM12 colon it was 46.7%.
For `N#C/C(=C\c1ccc2c(c1)OCO2)c1ccccc1`, the growth was 61.4% in the test with T-47D breast; 65.2% in the test with BT-549 breast; -1.53% (active) with MDA-MB-435 melanoma; 41.4% in the test on SW-620 colon; 53% in the test with MCF7 breast; 53.3% with HCT-116 colon. Further, the growth is 76.4% in the test on HCC-2998 colon and 42.8% in the test on KM12 colon.
`CC12CCC3c4ccc(O)cc4CCC3C1CCC2=O` (centres undefined): the growth was 103% with T-47D breast; 89.2% in the test with BT-549 breast; 112% in the test with MDA-MB-435 melanoma; 110% with SW-620 colon; 128% in the test with MCF7 breast; 95.3% in the test with HCT-116 colon. Besides, the growth in the test on HCC-2998 colon is 102%; in the test on KM12 colon, 109%.
With `CC1CCC(C)(C)c2ccccc21` (centres undefined), the growth with T-47D breast is 91.1%; with BT-549 breast it was 105%; in the test with MDA-MB-435 melanoma, 105%; in the test on SW-620 colon it was 115%; in the test on MCF7 breast it was 91.4%; in the test on HCT-116 colon it was 95.9%. The growth in the test with HCC-2998 colon is 96.9%; in the test on KM12 colon, 106%.
For the molecule `COc1cc(OC)c2cc(C(=O)c3ccc(C#N)cc3)c(=O)oc2c1`, the growth in the test on T-47D breast is 88.2%; in the test with BT-549 breast it was 87.3%; with MDA-MB-435 melanoma, 94.6%; in the test on SW-620 colon, 106%; with MCF7 breast, 97.1%; with HCT-116 colon it was 92.1%. The figures for the growth with HCC-2998 colon and in the test on KM12 colon were 107% and 97.5%, respectively.
Take `C[n+]1c(/C=C\C=C\N2CCCCC2)sc2ccccc21`: the growth is 5.32% (active) in the test on T-47D breast; 1.35% (active) with BT-549 breast; -1.72% (active) with MDA-MB-435 melanoma; 12.5% in the test on SW-620 colon; 4.75% (active) with MCF7 breast; -24.5% (active) in the test on HCT-116 colon. The growth in the test with HCC-2998 colon is 14%; in the test with KM12 colon, -11% (active).
Turning to `CC1CN(CCO)CC(C)O1` (centres undefined), the growth was 93% in the test with T-47D breast; 108% with BT-549 breast; 102% in the test with MDA-MB-435 melanoma; 102% with SW-620 colon; 109% in the test with MCF7 breast; 112% in the test with HCT-116 colon. The values for the growth in the test with HCC-2998 colon and in the test on KM12 colon were 119% and 101%, respectively.
On to `Clc1ccc(C(SCc2ccccc2)SCc2ccccc2)cc1`, for which the growth in the test with T-47D breast was 79%; in the test with BT-549 breast it was 103%; in the test on MDA-MB-435 melanoma it was 97.9%; in the test on SW-620 colon it was 89.4%; in the test on MCF7 breast, 93.8%; in the test on HCT-116 colon, 76.3%. The growth was 120% in the test with HCC-2998 colon and 85.1% in the test on KM12 colon.
`CCN(CC)CCOC(=O)Nc1c(C(C)C)cccc1C(C)C`: the growth in the test on T-47D breast is 103%; with BT-549 breast it was 117%; with MDA-MB-435 melanoma it was 102%; in the test on SW-620 colon, 118%; with MCF7 breast it was 101%; in the test on HCT-116 colon it was 101%. In addition, the growth in the test on HCC-2998 colon is 114%; in the test on KM12 colon, 105%.
As for `CC1(C)C2CCC1(C)C1(C2)OCCS1` (centres undefined), the growth in the test on T-47D breast is 93.9%; with BT-549 breast, 88.3%; in the test with MDA-MB-435 melanoma it was 99.6%; in the test on SW-620 colon, 100%; in the test with MCF7 breast it was 88.9%; in the test with HCT-116 colon, 110%. Moreover, the growth in the test with HCC-2998 colon was 101%; in the test on KM12 colon, 102%.
As to `O=C(OCc1ccccc1)n1nnc2ccccc21`, the growth in the test on T-47D breast was 106%; in the test with BT-549 breast, 100%; with MDA-MB-435 melanoma it was 101%; in the test with SW-620 colon, 107%; in the test on MCF7 breast it was 97.3%; with HCT-116 colon, 98.1%. Further, the growth is 103% with HCC-2998 colon and 107% in the test with KM12 colon.
On to `COc1ccc2c(Cl)cc(NC(=O)Nc3c(C)cccc3C)nc2c1`, for which the growth with T-47D breast is 62.2%; with BT-549 breast, 93.8%; in the test with MDA-MB-435 melanoma it was 83%; in the test with SW-620 colon, 85.3%; with MCF7 breast, 75.7%; with HCT-116 colon it was 63.8%. Besides, the growth in the test with HCC-2998 colon was 95.3%; in the test on KM12 colon it was 88.8%.
As to `OCC1CCC(O)C(CO)N1` (centres undefined), the growth in the test on T-47D breast is 111%; in the test with BT-549 breast it was 100%; in the test with MDA-MB-435 melanoma, 102%; with SW-620 colon, 101%; in the test with MCF7 breast it was 92.6%; in the test with HCT-116 colon it was 102%. For the same molecule, the growth in the test on HCC-2998 colon is 115%; in the test on KM12 colon, 103%.
